# Measured values from PubChem BioAssay.
# “And” between values parts separate entries of the source, which are not always exact repeats. Equal values may be shown once. For some of these results: Results with a measured potency or affinity are listed apart. More than one record can exist for a structure, and the calls need not agree. The source made the active and inactive calls. Unless noted, no rule for the calls is given here.
# How the values were obtained:
# [1] = antimalarial activity against Dd2 strain (AID 2302;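 active = growth inhibition above 50% at the single 2 µM test dose, taken to imply half-maximal potency below 2 µM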;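 also: 0% = DMSO untreated growth and 100% = chloroquine plus artemisinin killed control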); details: P. falciparum Dd2 in RBCs, LDH growth readout, 72 h; at 2 µM; stronger effect = higher value
# [2] = HepG2 cytotoxicity, primary screen, cytotoxicity control for P. falciparum antimalarial project, cell-based, ATP luminescence (AID 2303;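 active = inhibition above 50%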;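 also: 0% = DMSO wells and 100% = digitonin-killed cells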); details: HepG2 viability, 24-48 h, at 10 µM, stronger effect = higher value
# [3] = target: L-lactate dehydrogenase (Plasmodium falciparum (isolate CDC / Honduras)) (UniProt Q27743); assay: PfLDH activity inhibition – cell lysate, 3D7 strain, counter-screen for P. falciparum growth inhibition project (AID 2304);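 also: 0% = vehicle and 100% = reference inhibitor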; details: P. falciparum 3D7 crude extract, LDH APAD/NBT absorbance; at 2 µM; stronger effect = higher value
# Chain of L-lactate dehydrogenase (Plasmodium falciparum (isolate CDC / Honduras)) (Q27743 whole entry, looked up): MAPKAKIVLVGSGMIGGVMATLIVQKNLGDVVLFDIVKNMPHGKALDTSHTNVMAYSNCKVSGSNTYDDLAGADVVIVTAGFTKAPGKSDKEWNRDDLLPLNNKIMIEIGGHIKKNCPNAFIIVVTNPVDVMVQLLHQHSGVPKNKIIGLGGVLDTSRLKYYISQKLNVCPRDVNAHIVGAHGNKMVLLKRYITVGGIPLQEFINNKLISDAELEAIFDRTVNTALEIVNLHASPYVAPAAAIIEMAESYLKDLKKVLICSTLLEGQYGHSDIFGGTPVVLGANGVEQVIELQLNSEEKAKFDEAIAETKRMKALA
# [4] = inhibition of 3D7 malaria parasite growth – strain 3D7 (AID 2306);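 also: 0% = DMSO wells and 100% = chloroquine plus artemisinin control wells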; details: P. falciparum 3D7 erythrocytic growth, LDH absorbance, 72 h; at 2 µM; stronger effect = higher value
# [5] = target: Calcium-dependent protein kinase 1 (Plasmodium falciparum (isolate 3D7)) (UniProt P62344); assay: PfCDPK1 kinase inhibitors, biochemical, TCAMS library (AID 1159585; cut-off not given, nearly all actives have IC50 up to about 0.98 µM;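 also: inhibitors leave more ATP so luminescence rises with inhibition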); details: recombinant PfCDPK1, Kinase-Glo ATP depletion luminescence
# Chain of Calcium-dependent protein kinase 1 (Plasmodium falciparum (isolate 3D7)) (P62344 whole entry, looked up): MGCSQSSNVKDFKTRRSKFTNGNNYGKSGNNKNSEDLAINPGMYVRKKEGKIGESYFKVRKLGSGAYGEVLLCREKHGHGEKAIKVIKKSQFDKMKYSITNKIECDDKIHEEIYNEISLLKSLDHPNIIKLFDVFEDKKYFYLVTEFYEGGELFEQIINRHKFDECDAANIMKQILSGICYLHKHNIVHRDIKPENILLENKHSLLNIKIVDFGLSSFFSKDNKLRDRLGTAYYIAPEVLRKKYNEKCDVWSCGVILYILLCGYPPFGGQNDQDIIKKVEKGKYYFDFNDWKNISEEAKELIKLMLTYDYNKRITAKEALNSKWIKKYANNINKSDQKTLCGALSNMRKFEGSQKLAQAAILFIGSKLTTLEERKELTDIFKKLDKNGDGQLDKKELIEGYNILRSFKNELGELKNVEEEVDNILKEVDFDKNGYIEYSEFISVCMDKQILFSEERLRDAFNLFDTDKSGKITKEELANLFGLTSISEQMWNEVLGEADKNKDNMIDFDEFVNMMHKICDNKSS
# [6] = target: Plasmodium falciparum protein kinase 6 (PK6, PF3D7_1337100) (UniProt Q8IDW1); assay: PfPK6 kinase inhibitors, biochemical, TCAMS library (AID 1159586); details: recombinant PfPK6, Kinase-Glo ATP depletion luminescence
# Chain of Plasmodium falciparum protein kinase 6 (PK6, PF3D7_1337100) (Q8IDW1 1-305): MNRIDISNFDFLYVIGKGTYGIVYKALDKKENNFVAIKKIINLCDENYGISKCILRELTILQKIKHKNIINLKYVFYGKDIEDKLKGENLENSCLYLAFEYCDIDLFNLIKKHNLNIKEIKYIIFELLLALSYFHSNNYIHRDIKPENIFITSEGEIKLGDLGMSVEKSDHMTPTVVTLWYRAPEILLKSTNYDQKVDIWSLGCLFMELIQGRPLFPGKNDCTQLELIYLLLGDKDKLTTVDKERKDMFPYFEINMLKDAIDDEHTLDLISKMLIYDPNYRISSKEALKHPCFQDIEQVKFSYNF
# [7] = target: Protein kinase 7 (PK7), Plasmodium falciparum 3D7 (PF3D7_0213400) (UniProt Q7YTF7); assay: inhibition of Plasmodium PK7 catalytic activity – biochemical, TCAMS antimalarial set, Kinase-Glo luminescence (AID 1159587); details: recombinant PfPK7, Kinase-Glo ATP depletion luminescence
# Chain of Protein kinase 7 (PK7), Plasmodium falciparum 3D7 (PF3D7_0213400) (Q7YTF7 1-343): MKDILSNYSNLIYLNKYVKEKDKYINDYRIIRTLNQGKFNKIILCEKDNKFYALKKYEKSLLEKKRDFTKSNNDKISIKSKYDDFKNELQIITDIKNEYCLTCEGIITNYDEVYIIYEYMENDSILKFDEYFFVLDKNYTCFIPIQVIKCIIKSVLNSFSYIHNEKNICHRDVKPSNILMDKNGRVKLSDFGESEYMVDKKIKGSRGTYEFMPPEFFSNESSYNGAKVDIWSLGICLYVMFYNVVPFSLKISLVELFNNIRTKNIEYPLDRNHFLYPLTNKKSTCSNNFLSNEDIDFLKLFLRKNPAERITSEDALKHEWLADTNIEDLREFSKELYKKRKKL
# [8] = target: Calcium-dependent protein kinase 4 (Plasmodium falciparum (isolate 3D7)) (UniProt Q8IBS5); assay: PfCDPK4 kinase inhibitors, biochemical, TCAMS library (AID 1159588; cut-off not given, nearly all actives have IC50 up to about 0.91 µM); details: recombinant PfCDPK4, Kinase-Glo ATP depletion luminescence
# Chain of Calcium-dependent protein kinase 4 (Plasmodium falciparum (isolate 3D7)) (Q8IBS5 whole entry, looked up): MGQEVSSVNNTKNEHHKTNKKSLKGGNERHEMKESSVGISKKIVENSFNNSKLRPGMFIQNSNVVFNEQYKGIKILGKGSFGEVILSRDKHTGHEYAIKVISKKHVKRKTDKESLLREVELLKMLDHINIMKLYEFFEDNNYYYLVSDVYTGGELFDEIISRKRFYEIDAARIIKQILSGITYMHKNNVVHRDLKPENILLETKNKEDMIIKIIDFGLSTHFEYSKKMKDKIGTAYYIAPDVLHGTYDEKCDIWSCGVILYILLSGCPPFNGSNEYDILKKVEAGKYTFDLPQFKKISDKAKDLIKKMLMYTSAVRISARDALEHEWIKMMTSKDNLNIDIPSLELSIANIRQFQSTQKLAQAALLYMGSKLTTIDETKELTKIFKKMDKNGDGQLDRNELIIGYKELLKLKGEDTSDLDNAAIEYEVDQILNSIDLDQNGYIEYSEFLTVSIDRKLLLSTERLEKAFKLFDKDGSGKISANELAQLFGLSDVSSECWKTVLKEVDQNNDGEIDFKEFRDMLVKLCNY
SMILES,growth inhibition [1],inhibition [2],inhibition [3],growth inhibition [4],outcome [5],outcome [6],outcome [7],outcome [8]
Cn1c(C2C[C@H]3CC[C@H](C2)N3CC2CCC(NC(=O)/C=C/c3ccc(Cl)c(Cl)c3)CC2)nc2ccccc21 (some centres not stated),51% (active),50% (active),4% (inactive),100% (active),inactive,inactive,inactive,inactive
N#Cc1c(Cl)cccc1Oc1ccc(S(=O)(=O)NC2CCC(CN3CCC(c4c[nH]c5ccccc45)CC3)CC2)cc1 (configuration not stated),36% (inactive) and 16% (inactive),31% (inactive) and 29% (inactive),3% (inactive) and -3% (inactive),101% (active) and 85% (active),inactive,inactive,inactive,inactive
COc1cc2c(c(OC)c1OC)C[C@H]1c3c(cc4c(c3-2)OCO4)CCN1C,30% (inactive),7% (inactive),-1% (inactive),84% (active),inactive,inactive,inactive,inactive
Clc1ccc2nccc(N3CCC(CN4CCC(c5c[nH]c6ccccc56)CC4)CC3)c2c1,81% (active),46% (inactive),4% (inactive),101% (active),inactive,inactive,inactive,inactive
O=C(/C=C/c1ccc(Cl)c(Cl)c1)N1CCC(CN2CCC(c3c[nH]c4cc5c(cc34)OCO5)CC2)CC1,75% (active),41% (inactive),-2% (inactive),102% (active),inactive,inactive,inactive,inactive
O=C1Nc2cccc3c2C1(CCCCN1CC=C(c2c[nH]c4ncccc24)CC1)CCC3 (configuration not stated),80% (active),11% (inactive),-5% (inactive),92% (active),inactive,inactive,inactive,inactive
CCOc1ccc(CN(CCc2ccc3c(c2)OCO3)Cc2cc(OC)ccc2O)cc1,88% (active),3% (inactive),-4% (inactive),96% (active),inactive,inactive,inactive,inactive
Brc1cnc(NC2=NCCN2)c(Br)c1,-1% (inactive),-6% (inactive),-3% (inactive),99% (active),inactive,inactive,inactive,inactive
CCOC(C(=O)OCC1CCCN(C)C1)(c1ccccc1)c1ccccc1 (configuration not stated),3% (inactive),13% (inactive),0% (inactive),98% (active),inactive,inactive,inactive,inactive
CC[C@H]1CN2CC[C@@H]1C[C@H]2[C@H](O)c1cc(-c2cccnc2)nc2ccc(OC)cc12,99% (active),20% (inactive),3% (inactive),99% (active),inactive,inactive,inactive,inactive
COC(=O)c1ccc(CC(C)NCC(O)c2cccc(C(F)(F)F)c2)cc1C (configuration not stated),74% (active),6% (inactive),2% (inactive),93% (active),inactive,inactive,inactive,inactive
CC(C)CNCc1cccc(-c2cccc(CN(C(=O)c3cccs3)C3CCN(Cc4ccccc4)CC3)c2)c1,36% (inactive),14% (inactive),-4% (inactive),90% (active),inactive,inactive,inactive,inactive
CCCN(CCC)CCOC(=O)C(OCC)(c1ccccc1)c1ccccc1,0% (inactive),-2% (inactive),0% (inactive),97% (active),inactive,inactive,inactive,inactive
CC(C)CNCc1cccc(-c2ccc(CN(C(=O)NC3CCCCC3)C3CCN(Cc4ccccc4)CC3)cc2)c1,51% (active),27% (inactive),-2% (inactive),97% (active),inactive,inactive,inactive,inactive
CCCN(CC(=O)NCCc1ccccc1)c1ccc(C#N)c2ccccc12,39% (inactive),8% (inactive),-5% (inactive),92% (active),inactive,inactive,inactive,inactive
COc1cccc(CN2CCC(CCOC(c3ccccc3)c3ccc(Cl)cc3)CC2)c1O (configuration not stated),100% (active),22% (inactive),-2% (inactive),99% (active),inactive,inactive,inactive,inactive
CC(Cc1ccc([N+](=O)[O-])cc1)NCC(O)c1cccc(C(F)(F)F)c1 (configuration not stated),92% (active),-2% (inactive),-2% (inactive),98% (active),inactive,inactive,inactive,inactive
Cc1cc(NC(=O)[C@H](CC(C)C)Nc2ccc(C#N)c3ccccc23)ccc1F,88% (active),35% (inactive),3% (inactive),95% (active),inactive,inactive,inactive,inactive
CS(=O)(=O)Nc1ccc2[nH]cc(C3CCN(CC4CCN(C(=O)/C=C/c5ccc(Cl)c(Cl)c5)CC4)CC3)c2c1,92% (active),27% (inactive),-5% (inactive),101% (active),inactive,inactive,inactive,inactive
COc1cccc(CC(C)NCC(O)c2cccc(Cl)c2)c1 (configuration not stated),76% (active),7% (inactive),-1% (inactive),85% (active),inactive,inactive,inactive,inactive
O=C1c2ccccc2CCC1CCN1CC=C(c2c[nH]c3ccccc23)CC1 (configuration not stated),83% (active),5% (inactive),7% (inactive),89% (active),inactive,inactive,inactive,inactive
CC(=O)C1(c2ccccc2)CCN(CCC2(c3ccc(Cl)c(Cl)c3)CN(C(=O)Nc3cc(F)cc(F)c3)CCO2)CC1 (configuration not stated),20% (inactive),2% (inactive),-1% (inactive),86% (active),inactive,inactive,inactive,inactive

SMILES,growth inhibition [1],inhibition [2],inhibition [3],growth inhibition [4],outcome [5],outcome [6],outcome [7],outcome [8]
COc1cccc(C(=O)C2CC2CN2CC=C(c3c[nH]c4ccc(OC)nc34)CC2)c1 (configuration not stated),89% (active),8% (inactive),-2% (inactive),94% (active),inactive,inactive,inactive,inactive
Cc1cc(C)c(CC(C)NCC(O)c2cccc(C(F)(F)F)c2)c(C)c1 (configuration not stated),99% (active),0% (inactive),5% (inactive),100% (active),inactive,inactive,inactive,inactive
CC(=O)C1(c2ccccc2)CCN(CCC2(c3ccc(Cl)c(Cl)c3)CN(C(=O)CC(C)C)CCO2)CC1 (configuration not stated),94% (active),7% (inactive),0% (inactive),92% (active),inactive,inactive,inactive,inactive
CCCCc1ccc2[nH]cc(C3=CCN(C)CC3)c2c1Br,94% (active),37% (inactive),-5% (inactive),94% (active),inactive,inactive,inactive,inactive
CCCc1c(C(=O)NC2CCC(CN3CCC(c4c[nH]c5ccccc45)CC3)CC2)cnn1-c1ccccc1 (configuration not stated),7% (inactive),33% (inactive),-1% (inactive),92% (active),inactive,inactive,inactive,inactive
COc1cc(CC(C)NCC(O)c2cccc(C(F)(F)F)c2)ccc1OCc1ccccc1 (configuration not stated),71% (active),2% (inactive),2% (inactive),93% (active),inactive,inactive,inactive,inactive
CC[C@H]1CN2CC[C@@H]1C[C@H]2[C@H](O)c1cc(N2CCC(C(N)=O)CC2)nc2ccc(OC)cc12,9% (inactive),17% (inactive),-5% (inactive),99% (active),inactive,inactive,inactive,inactive
O=C(/C=C/c1ccc(C(F)(F)F)cc1)NC1CCC(CN2CCC(c3c[nH]c4ccccc34)CC2)CC1 (configuration not stated),97% (active) and 100% (active),42% (inactive) and 73% (active),-2% (inactive) and -3% (inactive),98% (active) and 101% (active),inactive,inactive,inactive,inactive
CC[C@H]1CN2CC[C@@H]1C[C@H]2[C@H](O)c1cc(N2CCSCC2)nc2ccc(OC)cc12,98% (active),2% (inactive),1% (inactive),99% (active),inactive,inactive,inactive,inactive
CCN1CC=C(c2c[nH]c3ccccc23)CC1,58% (active),27% (inactive),-1% (inactive),84% (active),inactive,inactive,inactive,inactive
CN1CC=C(C=Cc2c[nH]c3ccccc23)CC1,64% (active),14% (inactive),-1% (inactive),86% (active),inactive,inactive,inactive,inactive
O=C(c1cc(C(=O)NCc2ccc(Cl)cc2)c(=O)n(Cc2ccc(Cl)cc2)c1)c1cc(F)ccc1O,2% (inactive),7% (inactive),-2% (inactive),93% (active),inactive,inactive,inactive,inactive
CNCCCCCCc1ccc(CC(C)NCC(O)c2cccc(Cl)c2)cc1 (configuration not stated),76% (active),22% (inactive),4% (inactive),94% (active),inactive,inactive,inactive,inactive
C=C[C@@H]1CN2CC[C@H]1C[C@H]2[C@H](O)c1cc(-c2ccc(Cl)cc2)nc2ccc(OC)cc12,98% (active),38% (inactive),0% (inactive),99% (active),inactive,inactive,inactive,inactive
CC(=O)N(Cc1ccc(-c2ccc(CNCCc3ccccc3)cc2)cc1)C1CCN(Cc2ccccc2)CC1,15% (inactive),45% (inactive),-2% (inactive),95% (active),inactive,inactive,inactive,inactive
O=C(/C=C/c1ccc(Cl)c(Cl)c1)NCCCCCN1C2CCC1CC(c1c[nH]c3ccccc13)C2 (configuration not stated),4% (inactive),54% (active),-1% (inactive),98% (active),inactive,inactive,inactive,inactive
CN(C)CCC(=O)c1ccccc1,5% (inactive),11% (inactive),-6% (inactive),100% (active),inactive,inactive,inactive,inactive
Cc1c(C)c2c(c(C)c1O)CC[C@](C)(C(=O)NC1CCC(CN3CCC(c4c[nH]c5ccccc45)CC3)CC1)O2 (some centres not stated),98% (active) and 48% (inactive),24% (inactive) and 27% (inactive),-2% (inactive) and 1% (inactive),96% (active) and 85% (active),inactive,inactive,inactive,inactive
CCOC(=O)c1ccc(CC(C)NCC(O)c2cccc(C(F)(F)F)c2)cc1 (configuration not stated),98% (active),5% (inactive),-9% (inactive),100% (active),inactive,inactive,inactive,inactive
Cc1ccc(CC(C)(C)NCC(O)c2cccc(C(F)(F)F)c2)cc1 (configuration not stated),92% (active),19% (inactive),2% (inactive),97% (active),inactive,inactive,inactive,inactive
O=C(NCCCCN1CCC(c2ccc3c(c2OCCO)CCCC3)CC1)c1sc(-c2ccc(C(F)(F)F)cc2)nc1CO,20% (inactive),37% (inactive),-6% (inactive),95% (active),inactive,inactive,inactive,inactive
CN(c1cc(NC(=O)c2cccs2)ccn1)C1CCN(Cc2ccccc2)CC1,87% (active),-2% (inactive),-1% (inactive),92% (active),inactive,inactive,inactive,inactive
